Laboratory results as given in PubChem BioAssay (Tox21).
Records with an inconclusive call do not appear. Calls of active or inactive are those of the source. Unless noted, the call rests on the fitted dose curve.

How the values were obtained:
[1] = Nuclear factor erythroid 2-related factor 2/antioxidant responsive element (Nrf2/ARE) small molecule agonists: luciferase reporter gene qHTS assay in human keratinocytes (AID 1919969); further: nearly all actives have a fitted effect of over 35% in size; further: potency means the concentration at half of the fitted maximal effect
[2] = molecular target: Gonadotropin-releasing hormone receptor (Homo sapiens) (UniProt P30968); assay: Human gonadotropin-releasing hormone receptor (GnRHR) small molecule agonists, calcium flux assay in GnRHR-HEK293 cells (AID 1920063); further: nearly all actives have a fitted effect of over 35% in size; further: potency means the concentration at half of the fitted maximal effect
Sequence of Gonadotropin-releasing hormone receptor (Homo sapiens) (P30968 whole entry, looked up): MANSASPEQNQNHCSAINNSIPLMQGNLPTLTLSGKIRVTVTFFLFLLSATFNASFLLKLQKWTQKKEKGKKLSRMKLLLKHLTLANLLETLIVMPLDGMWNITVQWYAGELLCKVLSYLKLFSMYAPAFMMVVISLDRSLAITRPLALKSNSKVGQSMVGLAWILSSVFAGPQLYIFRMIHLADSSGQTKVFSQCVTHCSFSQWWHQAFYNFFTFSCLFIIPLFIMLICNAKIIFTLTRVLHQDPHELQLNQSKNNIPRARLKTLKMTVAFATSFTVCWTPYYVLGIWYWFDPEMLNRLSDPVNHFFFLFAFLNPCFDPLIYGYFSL
Method in brief: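 Agonist activity was measured as intracellular calcium flux in HEK293 cells engineered to stably express human GnRHR. After dye loading for 1 hour at 37 C, compounds in DMSO were added and fluorescence was followed for 3 minutes.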

[3] = molecular target: KiSS-1 receptor (Homo sapiens) (UniProt Q969F8); assay: Human kisspeptin (KISS1R) small molecule agonists, calcium flux assay in KISS1R-HEK293 cells (AID 1920064; active means well fitted activation curve with a large enough effect in the repeat runs)
Sequence of KiSS-1 receptor (Homo sapiens) (Q969F8 whole entry, looked up): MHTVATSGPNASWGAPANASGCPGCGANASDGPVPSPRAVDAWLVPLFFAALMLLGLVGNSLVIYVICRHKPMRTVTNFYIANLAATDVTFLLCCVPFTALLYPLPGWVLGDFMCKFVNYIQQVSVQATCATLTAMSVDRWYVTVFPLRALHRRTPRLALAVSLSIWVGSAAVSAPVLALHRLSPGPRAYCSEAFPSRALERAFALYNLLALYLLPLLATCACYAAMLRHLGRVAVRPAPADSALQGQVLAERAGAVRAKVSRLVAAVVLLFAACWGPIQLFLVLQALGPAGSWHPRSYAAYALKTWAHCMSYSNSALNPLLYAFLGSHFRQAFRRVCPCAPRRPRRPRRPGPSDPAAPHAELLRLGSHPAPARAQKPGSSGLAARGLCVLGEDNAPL
Method in brief: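 Agonist activity is monitored as intracellular calcium rise in engineered HEK293 cells carrying human KISS1R. Cells are dye-loaded for 1 h at 37 C before compound addition, and fluorescence is recorded for 3 min.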

[4] = G protein-coupled receptor (GPCR) small molecule agonists, calcium flux assay: HEK293 wild type cell line counter screen (AID 1920065); further: potency means the concentration at half of the fitted maximal effect
Method in brief: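 Seed cells, incubate 18 h (37 C, 5% CO2); add calcium dye, 1 h at 37 C; pin-transfer compounds, ATP control or DMSO; read fluorescence 480/540 nm each second for 3 min.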

[5] = p53 small molecule agonists, cell-based qHTS assay with human liver microsomes (AID 1963577);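 further: p53 response element beta-lactamase reporter cells with liver microsomes plus NADPH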
Method in brief: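 In this qHTS, p53 response-element beta-lactamase cells receive test compound together with a microsome/NADPH activating system (0.5 mg/mL final each) and are incubated 16 h at 37 C before LiveBLAzer fluorescence detection.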

[6] = p53 small molecule agonists, cell-based qHTS assay with rat liver microsomes (AID 1963578)
Method in brief: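 Agonist mode in p53RE-bla reporter cells, with compounds co-incubated 16 h at 37 C alongside 0.5 mg/mL rat liver microsomes and 0.5 mg/mL NADPH (final), followed by a 2 h LiveBLAzer detection step.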

[7] = p53 small molecule agonists, cell-based qHTS assay with rat liver microsomes: qHTS cell viability counter screen (AID 1963580); further: nearly all actives have a fitted effect of over 45% in size
Method in brief: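 Counter screen for cytotoxicity under metabolic activation: rat liver microsomes and NADPH, 0.5 mg/mL final each, added with compounds to p53RE-bla HCT-116 cells; 16 h at 37 C, then ATP luminescence read.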

[8] = p53 small molecule agonists, cell-based qHTS assay: qHTS cell viability counter screen (AID 1963581); further: nearly all actives have a fitted effect of over 45% in size; further: potency means the concentration at half of the fitted maximal effect
Method in brief: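 Viability was counter-screened in parallel with the p53 agonist reporter by measuring intracellular ATP luminescence in the same HCT-116 p53RE-bla wells after 16 h compound treatment at 37 C.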

[9] = molecular target: 5-hydroxytryptamine receptor 2A (Homo sapiens) (UniProt P28223); assay: 5-hydroxytryptamine receptor 2A (HTR2A) small molecule antagonists, cell-based qHTS assay (AID 1963586); further: nearly all actives have a fitted effect of over 45% in size; further: potency means the concentration at half of the fitted maximal effect
Sequence of 5-hydroxytryptamine receptor 2A (Homo sapiens) (P28223 whole entry, looked up): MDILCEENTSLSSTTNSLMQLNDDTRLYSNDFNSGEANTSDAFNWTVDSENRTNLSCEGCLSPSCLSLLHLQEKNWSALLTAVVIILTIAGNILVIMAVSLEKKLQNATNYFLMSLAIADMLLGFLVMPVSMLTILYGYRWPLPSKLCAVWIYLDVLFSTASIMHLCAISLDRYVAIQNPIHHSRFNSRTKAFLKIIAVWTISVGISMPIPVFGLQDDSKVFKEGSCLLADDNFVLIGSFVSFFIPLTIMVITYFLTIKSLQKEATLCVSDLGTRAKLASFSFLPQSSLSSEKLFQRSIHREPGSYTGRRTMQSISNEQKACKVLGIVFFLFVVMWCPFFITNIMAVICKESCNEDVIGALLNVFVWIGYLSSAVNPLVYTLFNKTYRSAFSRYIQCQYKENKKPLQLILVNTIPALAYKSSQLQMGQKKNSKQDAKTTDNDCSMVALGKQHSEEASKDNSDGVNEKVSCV
Method in brief: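 CHO cells stably expressing human HTR2A were plated for 18 h at 37 C, then loaded with calcium dye for 1 h. Compounds were preincubated 5 min at room temperature before DOI (4 nM solution) was added. Kinetic fluorescence was read for 3 min.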

[10] = molecular target: 5-hydroxytryptamine receptor 2A (Homo sapiens) (UniProt P28223); assay: 5-hydroxytryptamine receptor 2A (HTR2A) small molecule agonists, cell-based qHTS assay (AID 1963587); further: nearly all actives have a fitted effect of over 30% in size
Method in brief: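 HTR2A-CHO cells, plated 18 h at 37 C/5% CO2, dye-loaded 1 h at 37 C; compounds in DMSO added by pin tool (agonist mode). Intracellular calcium flux read as kinetic fluorescence on FDSS over 2 min at 1 s intervals.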

[11] = molecular target: Muscarinic acetylcholine receptor M1 (Homo sapiens) (UniProt P11229); assay: Cholinergic receptor muscarinic 1 (CHRM1) small molecule antagonists, cell-based qHTS assay (AID 1963588); further: nearly all actives have a fitted effect of over 40% in size
Sequence of Muscarinic acetylcholine receptor M1 (Homo sapiens) (P11229 whole entry, looked up): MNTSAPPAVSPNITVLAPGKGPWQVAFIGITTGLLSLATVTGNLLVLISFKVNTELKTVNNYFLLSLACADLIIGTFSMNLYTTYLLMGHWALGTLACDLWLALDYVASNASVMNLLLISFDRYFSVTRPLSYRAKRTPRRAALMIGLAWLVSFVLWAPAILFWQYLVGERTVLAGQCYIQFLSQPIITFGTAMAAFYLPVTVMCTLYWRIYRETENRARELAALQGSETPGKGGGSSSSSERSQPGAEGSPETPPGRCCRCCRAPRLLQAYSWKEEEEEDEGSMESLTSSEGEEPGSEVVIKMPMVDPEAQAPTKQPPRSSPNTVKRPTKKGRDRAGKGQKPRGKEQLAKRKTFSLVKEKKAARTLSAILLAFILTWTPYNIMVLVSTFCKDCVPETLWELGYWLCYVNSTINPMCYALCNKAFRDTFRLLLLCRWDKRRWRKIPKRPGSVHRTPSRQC
Method in brief: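 Compounds were tested at 15 concentrations in three independent runs. Dye-loaded CHRM1-CHO cells were exposed 5 min at room temperature before stimulation by acetylcholine added at 50nM. Intracellular calcium was read kinetically on FDSS for 3 min.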

[12] = molecular target: Muscarinic acetylcholine receptor M1 (Homo sapiens) (UniProt P11229); assay: Cholinergic receptor muscarinic 1 (CHRM1) small molecule agonists, cell-based qHTS assay (AID 1963589); further: nearly all actives have a fitted effect of over 35% in size
Method in brief: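 Cells were plated and incubated 18 h at 37 C/5% CO2, loaded with calcium dye for 1 h at 37 C, then treated with compounds in DMSO. Fluorescence was recorded kinetically at 1 sec intervals.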

[13] = molecular target: Beta-2 adrenergic receptor (Homo sapiens) (UniProt P07550); assay: Adrenergic beta2 receptor (ADRB2) small molecule antagonists, cell-based qHTS assay (AID 1963592); further: nearly all actives have a fitted effect of over 50% in size; further: potency means the concentration at half of the fitted maximal effect
Sequence of Beta-2 adrenergic receptor (Homo sapiens) (P07550 whole entry, looked up): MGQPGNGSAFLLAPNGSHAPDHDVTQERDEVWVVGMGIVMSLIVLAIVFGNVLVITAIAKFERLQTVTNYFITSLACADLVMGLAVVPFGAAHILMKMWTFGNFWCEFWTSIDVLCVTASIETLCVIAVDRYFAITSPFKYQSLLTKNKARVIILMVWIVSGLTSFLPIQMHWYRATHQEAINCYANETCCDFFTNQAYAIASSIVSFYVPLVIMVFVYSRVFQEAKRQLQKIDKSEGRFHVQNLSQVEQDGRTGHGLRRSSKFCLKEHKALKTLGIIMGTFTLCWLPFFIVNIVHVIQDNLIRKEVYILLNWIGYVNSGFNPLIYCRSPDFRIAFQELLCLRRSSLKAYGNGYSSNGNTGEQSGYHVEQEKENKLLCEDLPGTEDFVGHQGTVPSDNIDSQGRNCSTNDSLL
Method in brief: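 Assay format: CHO-ADRB2 cells, 18-20hr seeding at 37C/5% CO2, then compound plus 1nM isoproterenol agonist mix for 0.5hr RT. Homogeneous time-resolved fluorescence cAMP detection after 1hr, expressed as 665/615 nm ratio.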

[14] = molecular target: D(2) dopamine receptor (Homo sapiens) (UniProt P14416); assay: Dopamine D2 receptor (DRD2) small molecule agonists, cell-based qHTS assay (AID 1963594); further: nearly all actives have a fitted effect of over 35% in size
Sequence of D(2) dopamine receptor (Homo sapiens) (P14416 whole entry, looked up): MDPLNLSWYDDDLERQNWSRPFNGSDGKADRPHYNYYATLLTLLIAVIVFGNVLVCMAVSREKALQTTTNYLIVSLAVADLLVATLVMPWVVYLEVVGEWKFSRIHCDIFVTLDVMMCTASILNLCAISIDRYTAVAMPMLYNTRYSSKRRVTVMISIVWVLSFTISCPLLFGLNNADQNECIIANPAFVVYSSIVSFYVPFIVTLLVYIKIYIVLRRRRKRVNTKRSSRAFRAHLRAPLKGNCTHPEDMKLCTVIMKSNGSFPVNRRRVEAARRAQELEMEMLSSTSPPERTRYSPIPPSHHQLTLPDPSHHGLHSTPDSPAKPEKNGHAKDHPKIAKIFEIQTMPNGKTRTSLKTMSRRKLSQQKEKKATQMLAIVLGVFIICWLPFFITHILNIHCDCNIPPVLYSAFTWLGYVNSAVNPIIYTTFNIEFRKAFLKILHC
Method in brief: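 HEK293 cells stably expressing DRD2 were cultured 24 h at 37 C, then given Ro20-1724 (0.1 mM final) and compounds for 10 min at room temperature. NKH477 (200nM) was then added for 30 min. cAMP was read by HTRF.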

[15] = molecular target: D(2) dopamine receptor (Homo sapiens) (UniProt P14416); assay: Dopamine D2 receptor (DRD2) small molecule antagonists, cell-based qHTS assay (AID 1963595; active means well fitted inhibition curve with a large enough effect in the signal ratio in the repeat runs, with a control signal flat; the % refers to the signal ratio; further: potency means the concentration at half of the fitted maximal effect)
Method in brief: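 Antagonism was scored as restored cAMP in HEK293-DRD2 cells. These cells were stimulated with 200 nM NKH477 and 12 nM quinpirole for 30 min at room temperature, in the presence of 0.1 mM Ro20-1724.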

[16] = cAMP Responsive Elements (CRE) small molecule agonists, cell-based qHTS assay (AID 1963590)
Method in brief: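 Cells carrying a CRE-driven beta-lactamase reporter (HEK 293T) are seeded, incubated overnight (18 h), and treated with test compounds for 3 h at 37 C; reporter activity is then detected with a FRET substrate after 2 h at room temperature.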

[17] = cAMP Responsive Elements (CRE) small molecule antagonists, cell-based qHTS assay (AID 1963591; active means well fitted inhibition curve with a large enough effect in the signal ratio in the repeat runs, not every such curve was filed as active; the % refers to the signal ratio)
Method in brief: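 Cells (CRE-bla HEK 293T, DMEM with 10% dialyzed FBS and 25 mM HEPES) are seeded and incubated 18 h. Compounds are added with NKH477 agonist at 0.25 uM final for 3 h, then FRET substrate for 2 h.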

[18] = molecular target: Beta-2 adrenergic receptor (Homo sapiens) (UniProt P07550); assay: Adrenergic beta2 receptor (ADRB2) small molecule agonists, cell-based qHTS assay (AID 1963593);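 further: CHO cells stably overexpressing human ADRB2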
Method in brief: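 CHO cells stably over-expressing ADRB2 were plated overnight at 37C, then dosed with compounds plus a stimulation mix containing 100uM IBMX and 25uM Ro-20-1724 for 0.5hr at room temperature. cAMP was measured by HTRF competition, 1hr.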

[19] = p53 small molecule agonists, cell-based qHTS assay with human liver microsomes: qHTS cell viability counter screen (AID 1963579); further: nearly all actives have a fitted effect of over 45% in size
Method in brief: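 Metabolically activated exposure: compounds, human liver microsomes and NADPH (0.5 mg/mL final apiece) were added to p53RE-bla cells seeded 5 h earlier, left 16 h at 37 C, and then assessed for viability by CellTiter-Glo luminescence.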

[20] = p53 small molecule agonists, cell-based qHTS assay (AID 1963582; active means well fitted activation curve with a large enough effect in the signal ratio in the repeat runs, not every such curve was filed as active; the % refers to the signal ratio; further: potency means the concentration at half of the fitted maximal effect)
Method in brief: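 Cells carrying a p53-responsive bla reporter are treated with test compounds for 16 h at 37 C; beta-lactamase activity is then detected with LiveBLAzer B/G FRET substrate after 2 h at room temperature.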
On the % scale 0 is the no-effect control and ±100 the full control effect.

Cc1cc(O)ccc1O
active: Potency [1] 24.6 µM
inactive: Potency [2] | Potency [3] | Potency [4] | Potency [5] | Potency [6] | Potency [7] | Potency [8] | Potency [9] | Potency [10] | Potency [11] | Potency [12]

O=C(Nc1cccc([N+](=O)[O-])c1)c1cc2ccccc2cc1O
active: Potency [1] 61.1 µM
inactive: Potency [2] | Potency [3] | Potency [4] | Potency [5] | Potency [6] | Potency [7] | Potency [8] | Potency [9] | Potency [10] | Potency [11] | Potency [12] | Potency [13] | Potency [14] | Potency [15]

CCN(CC)C(=O)c1cc(S(=O)(=O)Cc2ccccc2)c(N2CCC(c3ccccc3)CC2)cc1N(CC)CCN(C)C
active: Potency [15] 21.4 µM
inactive: Potency [1] | Potency [2] | Potency [3] | Potency [4] | Potency [5] | Potency [6] | Potency [7] | Potency [8] | Potency [10] | Potency [12] | Potency [14]

CCCCOC(=O)c1ccccc1C(=O)OCC(CC)CCCC (configuration not stated)
active: Potency [1] 43.3 µM
inactive: Potency [2] | Potency [3] | Potency [4] | Potency [5] | Potency [6] | Potency [8] | Potency [9] | Potency [10] | Potency [11] | Potency [12] | Potency [16] | Potency [17] | Potency [13] | Potency [14] | Potency [15]

CC/C=C\C/C=C\C/C=C\CCCCCCCC(=O)OC
inactive: Potency [2] | Potency [3] | Potency [4] | Potency [5] | Potency [6] | Potency [9] | Potency [11] | Potency [12] | Potency [17] | Potency [18] | Potency [14]
active: Potency [1] 27.3 µM

CC1=C(/C=C/C(C)=C/C=C/C(C)=C/C=O)C(C)(C)CCC1
active: Potency [1] 27.1 µM
inactive: Potency [2] | Potency [3] | Potency [4] | Potency [5] | Potency [6] | Potency [9] | Potency [10] | Potency [11] | Potency [12] | Potency [13] | Potency [18] | Potency [14] | Potency [15]

COc1cc(C=C2CCC/C(=C\c3ccc(O)c(OC)c3)C2=O)ccc1O
inactive: Potency [2] | Potency [3] | Potency [4] | Potency [5] | Potency [6] | Potency [19] | Potency [11] | Potency [12] | Potency [13] | Potency [18] | Potency [14] | Potency [15]
active: Potency [1] 6.68 µM | Potency [8] 14.1 µM | Potency [9] 18.3 µM

CNCCCC1c2ccccc2C=Cc2ccccc21
active: Potency [9] 7.29 µM
inactive: Potency [1] | Potency [2] | Potency [3] | Potency [4] | Potency [5] | Potency [19] | Potency [7] | Potency [8] | Potency [20] | Potency [12] | Potency [16] | Potency [17] | Potency [14]

CCCCCCCCS(=O)C(C)Cc1ccc2c(c1)OCO2 (configuration not stated)
inactive: Potency [1] | Potency [2] | Potency [3] | Potency [4] | Potency [5] | Potency [6] | Potency [10] | Potency [11] | Potency [12] | Potency [13] | Potency [18] | Potency [14] | Potency [15]

CCCCCCCCCCCCOCCOS(=O)(=O)O
inactive: Potency [1] | Potency [3] | Potency [4] | Potency [5] | Potency [6] | Potency [7] | Potency [20] | Potency [11] | Potency [12] | Potency [13] | Potency [18] | Potency [14] | Potency [15]
active: Potency [2] 38.9 µM

NC(=O)c1nc(-c2cccc(-c3cc(F)ccc3OCC(F)(F)C(F)(F)F)c2)n[nH]1
inactive: Potency [1] | Potency [2] | Potency [3] | Potency [4] | Potency [5] | Potency [6] | Potency [19] | Potency [9] | Potency [10] | Potency [11] | Potency [12] | Potency [13] | Potency [14] | Potency [15]

O=C(OC[C@H]1O[C@@H](OC(=O)c2cc(O)c(O)c(OC(=O)c3cc(O)c(O)c(O)c3)c2)[C@H](OC(=O)c2cc(O)c(O)c(OC(=O)c3cc(O)c(O)c(O)c3)c2)[C@@H](OC(=O)c2cc(O)c(O)c(OC(=O)c3cc(O)c(O)c(O)c3)c2)[C@@H]1OC(=O)c1cc(O)c(O)c(OC(=O)c2cc(O)c(O)c(O)c2)c1)c1cc(O)c(O)c(OC(=O)c2cc(O)c(O)c(O)c2)c1
active: Potency [20] 11 µM
inactive: activity, positive = activation [1] -5.14% [at 19 µM] | activity change [2] -0.655% [at 11.8 µM, hits give high values] | activation [3] -0.551% [at 15.8 µM] | activation [4] 0.5% [at 11.8 µM] | activation [5] -11.4% [at 13.5 µM] | activation [6] -4% [at 13.6 µM] | activity change, negative = cytotoxicity [7] 7.08% [at 13.5 µM] | activation [16] 4.01% [at 19 µM]

O=C(Oc1ccccc1)c1ccc2ccccc2c1O
active: Potency [1] 8.63 µM
inactive: Potency [2] | Potency [3] | Potency [4] | Potency [5] | Potency [19] | Potency [7] | Potency [8] | Potency [20] | Potency [10] | Potency [11] | Potency [12] | Potency [16] | Potency [17] | Potency [13] | Potency [18] | Potency [14] | Potency [15]

c1ccc(-c2ccc(C(c3ccccc3)n3ccnc3)cc2)cc1 (configuration not stated)
inactive: Potency [2] | Potency [3] | Potency [4] | Potency [5] | Potency [6] | Potency [7] | Potency [8] | Potency [10] | Potency [12] | Potency [16] | Potency [13] | Potency [18] | Potency [14]
active: Potency [1] 29.8 µM

CC1CCCNC1 (configuration not stated)
inactive: Potency [2] | Potency [3] | Potency [4] | Potency [5] | Potency [6] | Potency [8] | Potency [20] | Potency [9] | Potency [10] | Potency [11] | Potency [12] | Potency [16] | Potency [17] | Potency [13] | Potency [18] | Potency [14] | Potency [15]
active: Potency [1] 67.1 µM

O=C(Nc1ccccc1)c1cc(Cl)ccc1O
active: Potency [1] 13.7 µM | Potency [4] 12.3 µM | Potency [8] 40.8 µM | Potency [13] 61.1 µM
inactive: Potency [2] | Potency [3] | Potency [5] | Potency [6] | Potency [10] | Potency [12] | Potency [14] | Potency [15]
